DT40 TDP1 no CPT = qHTS for Inhibitors of human tyrosyl-DNA phosphodiesterase 1 (TDP1): qHTS in cells in absence of CPT. 15% of 420,000 active. DT40 Tdp1-/- hTDP1 cells, no CPT, ATP luminescence, 48 h. Potency, µM (top dose mostly 46.2 µM), for inactives: at the highest dose activity change, negative = growth inhibition, usual class: inhibitors; also: nearly all actives have a fitted effect of over 55% in size
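A cellular qHTS used chicken DT40 cells lacking endogenous Tdp1 but carrying stably transfected human TDP1. Compounds were applied without camptothecin, and cell growth kinetics were judged by ATP-dependent luminescence after ≥48 hr.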
DT40 TDP1 CPT = growth inhibition of DT40 Tdp1-/-;hTDP1 cells with camptothecin (screen for TDP1 inhibitors); 12% of 420,000 active; AID 686979; chicken DT40 Tdp1-/-;hTDP1 cells + 20 nM CPT, ATP luminescence, 48 h; Potency, µM (doses to about 46.2 µM), for inactives: at the top dose activity change, negative = growth inhibition, most hits filed as inhibitors; also: nearly all actives have a fitted effect of over 55% in size
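Cell growth measured by CellTiter-Glo luminescence after a minimum 48 h, 37 C compound exposure with 20 nM CPT in Tdp1-knockout DT40 cells stably expressing hTDP1, seeded 400/well; qHTS titration format.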
RORg inh = blocks mouse ROR gamma transcriptional activity | 5.4% of 310,000 active | Drosophila S2 Gal4-RORgamma UAS-luciferase reporter, 20 h | Potency, µM (titrated, usually from 53.6 µM), inactives show at the top dose activity change, negative = inhibition, most hits filed as inhibitors | P51450; also: nearly all actives have a fitted effect of over 60% in size
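Compounds are pin-transferred onto Drosophila Schneider cells expressing a copper-inducible Gal4–ROR gamma transactivation domain fusion. After 1 hr, copper sulfate is added to 700 uM final; luciferase is read 20 hr later.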
Gal4-VP16 FLuc = inhibits Gal4-VP16 luciferase reporter, ROR gamma counter-screen | Potency, µM (highest dose often 53.6 µM), for inactives: at the highest dose activity, negative = inhibition, most hits filed as inhibitors | 3.5% of 310,000 active | AID 2546 | Drosophila S2 Gal4-VP16 UAS-luciferase, luminescence, 20 h;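 also: Gal4-VP16 expression switched on by copper sulfate through the metallothionein promoter; nearly all actives have a fitted effect of over 50% in size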
TDP1 inh = blocks human tyrosyl-DNA phosphodiesterase 1. 0.28% of 350,000 active. recombinant TDP1, AlphaScreen DNA substrate cleavage. AID 485290. Potency, µM (highest dose often 130 µM), without a hit: at the top dose activity change, negative = inhibition, hits mostly inhibitors; also: nearly all actives have a fitted effect of over 40% in size
Target sequence (Q9NUW8 whole entry, looked up): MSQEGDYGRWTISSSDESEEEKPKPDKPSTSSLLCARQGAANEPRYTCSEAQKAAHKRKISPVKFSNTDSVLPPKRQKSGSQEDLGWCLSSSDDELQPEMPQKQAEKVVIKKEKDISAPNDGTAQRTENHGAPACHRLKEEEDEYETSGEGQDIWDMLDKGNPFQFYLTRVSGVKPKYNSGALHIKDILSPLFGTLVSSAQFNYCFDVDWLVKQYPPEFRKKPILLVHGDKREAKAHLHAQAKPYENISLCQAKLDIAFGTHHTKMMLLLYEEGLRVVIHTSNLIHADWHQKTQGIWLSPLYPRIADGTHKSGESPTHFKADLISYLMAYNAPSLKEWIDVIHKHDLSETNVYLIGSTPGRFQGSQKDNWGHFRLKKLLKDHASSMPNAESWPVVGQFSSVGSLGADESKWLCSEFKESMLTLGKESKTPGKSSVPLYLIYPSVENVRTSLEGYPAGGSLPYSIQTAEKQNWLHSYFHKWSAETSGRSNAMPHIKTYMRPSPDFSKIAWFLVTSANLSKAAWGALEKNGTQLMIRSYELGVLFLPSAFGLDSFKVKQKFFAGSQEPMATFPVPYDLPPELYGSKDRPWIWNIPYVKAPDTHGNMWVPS
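Steps: enzyme plus compound, 15 min RT; add biotin/phosphotyrosine-FITC oligonucleotide (15 nM final), react 5 min; add donor/acceptor beads (10 ug/ml final), 10 min; read AlphaScreen. Tdp1 at 1 nM final.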
An asterisk follows results filed as active; ? = inconclusive; · = no result shown; [ ] = remark or other dose. Shown are actives, neighbours in structure and some others; about 19% of the full set was active somewhere. Calls follow the shape of the dose curve; as a rule, active = well fitted curve in the direction sought with a large enough effect; inconclusive = small, poorly fitted or top-dose-only effect, or another doubt; inactive = no such curve, though single readings can be large; an effect the other way counts as inactive or inconclusive. % is scaled to controls: 0 for no effect and ±100 for the full control effect; potency is read from the fitted curve at half-maximal effect.

SMILES	DT40 TDP1 no CPT	DT40 TDP1 CPT	RORg inh	Gal4-VP16 FLuc	TDP1 inh
COc1ccc(-n2c(=O)c3ccc(C(=O)NCc4ccc(C)cc4)cc3n(Cc3ccc(F)cc3Cl)c2=O)cc1	0%	6%	·	·	2%
COc1ccc2c3c(cccc13)OCC2=O	?	?	-10%[10 µM]	0%	1%
Cc1ccc(C(C)C)cc1S(=O)(=O)NCc1cccnc1	?	-20%	?	18µM*	-6%
COc1cccc(NC(=O)CSc2nnc3scc(-c4ccc(Cl)cc4)n23)c1	18µM*	?	·	·	·
CCCCCC(=O)N1C[C@H](n2cc(C3CC3)nn2)[C@@H](O)C[C@@H]1c1ccc(C)cc1	-9%	-15%	·	·	·
O=c1[nH]nnc2c1sc1nc(N3CCOCC3)c3c(c12)CCCC3	-7%	6%	·	·	·
O=C(Nc1ccc(Br)cc1)Nc1ccccc1F	15µM*	15µM*	?	-9%	3%
Cc1ccc(NC2=C/C(=N/S(=O)(=O)c3cccs3)c3ccccc3C2=O)cc1	3.3µM*	1.8µM*	10µM*	6.3µM*	5%
OC(CNc1ccccc1)COc1ccc(OCC(O)CNc2ccccc2)cc1 (centres undefined)	8.2µM*	13µM*	32%	?	12%
O=C(COc1ccc2c(-c3ccccc3)cc(=O)oc2c1)NCCN1CCOCC1	-14%	?	0%	-4%	3%
Cc1ccc(Cc2c(-c3ccc(F)cc3)nc3c(C)cc(Br)cn23)cc1	16µM*	21µM*	·	·	·
CCc1ccc(Sc2cc(C(=O)NC(C)CC)c3ccccc3n2)cc1 (centres undefined)	16µM*	16µM*	·	·	5%
Cc1nnc(N2CCCC(C(=O)NCc3cccc(F)c3)C2)c2nn(-c3ccccc3)c(C)c12 (centres undefined)	13µM*	?	2%	-1%	4%
CC1CC(C)CN(C(=O)COC(=O)CNC(=O)C23CC4CC(CC(C4)C2)C3)C1 (centres undefined)	-4%	4%	·	·	-7%
COc1cc2c(cc1OC)CN(C(=O)c1cccc(S(=O)(=O)N3CCc4ccccc43)c1)CC2	16µM*	21µM*	·	·	2%
CCOc1cc2[nH]c(=S)n(CCCN(CC)CC)c(=O)c2cc1OCC	-23%	-18%	-40%	-13%	0%
CC(=O)c1ccc(NC(=O)Cn2ncc3c4ccccc4n(Cc4ccccc4)c3c2=O)cc1	-16%	4%	·	·	0%
O=C(CS(=O)(=O)c1cn(CC(=O)N2CCOCC2)c2ccccc12)Nc1ccccc1	-1%	-14%	3%	8%	3%
CC(C)NC(=O)N(C)C[C@@H]1OCc2ccccc2-c2c(n(C)c3ccccc23)C(=O)N([C@@H](C)CO)C[C@@H]1C	?	-20%	·	·	·
CC(C)(Oc1ccc(Cl)cc1)C(=O)NCc1n[nH]c(=O)c2ccccc12	?	21µM*	·	·	-2%
COCCN(C(=O)COC(=O)COc1ccc2c(c1)CCC2)c1c(N)n(Cc2ccccc2)c(=O)[nH]c1=O	-1%	3%	·	·	·
O=C(COc1ccc(Cl)c2cccnc12)N1CCOCC1	-2%	3%	·	·	1%
COc1cc2[nH]c(C(=O)N(C)Cc3ccccc3)cc2c(OC)c1OC	-29%	-10%	-16%	6%	·
COc1cccc(CC(O)CC2c3c(cc4c(c3OC)OCO4)CCN2C)c1 (centres undefined)	15µM*	21µM*	·	·	·
CCCC(=O)N/C(N)=N/c1nc2ccccc2o1	?	?	10µM*	-29%	0%
SMILES	DT40 TDP1 no CPT	DT40 TDP1 CPT	RORg inh	Gal4-VP16 FLuc	TDP1 inh
[O-]/C(=C(\C(=S)Nc1cccc2ccccc12)[n+]1ccccc1)c1cccs1	-8%	6%	?	8%[10 µM]	5%
CCN(CC(=O)Nc1ccc(OC)cc1)C(=O)c1ccc([N+](=O)[O-])cc1	?	?	11%	-13%	-14%
COc1ccccc1NS(=O)(=O)c1cc(NC(=S)Nc2cc(C)cc(C)c2)ccc1Cl	5.2µM*	12µM*	?	?	5%
Clc1cccc(-n2ncc3c(N4CCN(Cc5ccccc5)CC4)ncnc32)c1	?	23µM*	·	·	3%
O=C(Cc1ccc(Cl)cc1)Nc1cccc(S(=O)(=O)N2CCCCC2)c1	21µM*	?	·	·	-3%
CC(=O)c1ccc(S(=O)(=O)NCCc2csc(-c3cccnc3)n2)cc1	-26%	-21%	?	-5%	5%
CC(=Nc1ccccc1O)c1sc2ccccc2c1O	?	-25%	2µM*	?	10%
COc1cc2c(cc1OC)C1(CCCC1)C(N)=C2C#N	?	?	17%	1%	0%
COCCCNC(=O)Cc1c(C)c2c(cc(C)c3c(C)c(C)oc32)oc1=O	13µM*	?	-21%	-1%	·
Cn1cc(-c2nc3cnc(N4CCNCC4)nc3n(-c3ccccc3)c2=O)c2ccccc21	5%	1%	-20%	-11%	·
COc1cc(CNCc2ccccn2)ccc1OCc1ccccc1Cl	?	?	14µM*	?	6%
CC1=C(C(=O)OCC2CCCCC2)C(c2ccc(F)cc2F)CC(=O)N1 (centres undefined)	?	?	·	·	-9%[12.3 µM]
Nc1ncnc2c(C3OC(CO)C(O)C3O)scc12 (centres undefined)	0.016µM*	0.012µM*	·	·	·
COc1cccc(Cn2c(=O)n(-c3cc(C)cc(C)c3)c(=O)c3oc4ccccc4c32)c1	16µM*	?	·	·	5%
CCCc1nc2sc3ccccc3c(=O)c2c(=O)n1Cc1ccco1	?	?	-9%	1%	·
Cn1ncc(Br)c1C(=O)N1CCc2ccccc21	-21%	-3%	-13%	-1%	4%
COc1ccc(C(=O)NC(=S)NCc2ccc(-c3nc4ccccc4o3)cc2)cc1OC	-22%	-22%	1.3µM*	2.5µM*	4%
CCOC(=O)c1cnc2ccc(OC)cc2c1Nc1cccc(C(C)=O)c1	21µM*	16µM*	·	·	-4%[12.3 µM]
COc1cc(OC)cc(C(=O)Nn2cc(C(=O)Nc3ccccc3F)c3ccccc3c2=O)c1	?	23µM*	7%	-8%	3%
CCOC(=O)C(C)C(C)=O (centres undefined)	6.5µM*	6.5µM*	-4%	-2%	0%
Cc1ccc(F)cc1NC(=O)/C=C/c1ccc(S(=O)(=O)N2CCOCC2)cc1	?	?	·	·	2%
COc1cc(NC(=O)c2c3c(nc4ccccc24)CCC3)cc(OC)c1	-8%	-29%	5%	-5%	2%
Cc1ccc2oc(-c3cc(NC(=O)/C=C/c4ccco4)ccc3Cl)nc2c1	21µM*	?	·	·	0%[12.3 µM]
COc1ccc(C(=S)N2CCN(S(=O)(=O)c3ccccc3)CC2)cc1	?	?	?	-10%	3%
